Measurements taken from PubChem BioAssay AID1159580 (chemical genetic matrix, 2015).
In all, about 5,500 compounds went through this assay and about 2,000 (36%) were called active. Another 18% or so got no clear call; they are omitted. Cut-off read from the data, not from the text of the source: active = normalized growth mostly below about 0.91 (no sharp cut-off); inconclusive = no clear call, values can overlap the other calls; inactive = mostly above about 0.92. Some of the results follow.

Test: chemical genetic growth profiling, strain panel (AID 1159580);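 note: tested at 20 µM; growth read once vehicle control cultures reached saturation at 30 °C; 1 = growth at the plate median or of vehicle wells; lower values mean less growth of the strain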
Conditions: growth OD

Measured: normalized growth

Nc1ncnc2c1ncn2[C@@H]1O[C@H](CO)[C@@H](O)[C@@H]1O
inactive: S. cerevisiae deletion strains, locus YJR075W, strain HOC1, active compounds read low 1.02 | S. cerevisiae deletion strains, locus YKL009W, strain mrt4, active compounds read low 1.08 | S. cerevisiae deletion strains, locus YKL068W, active compounds read low 1.01 | S. cerevisiae deletion strains, locus YKL085W, strain MDH1 (second series), active compounds read low 1 | S. cerevisiae deletion strains, locus YKL085W, strain MDH1, active compounds read low 1 | S. cerevisiae deletion strains, locus YKL160W, strain elf1, active compounds read low 1 | S. cerevisiae deletion strains, locus YKL190W, strain CNB1, active compounds read low 0.996 | S. cerevisiae deletion strains, locus YKR001C, strain vps1, active compounds read low 1.04 | S. cerevisiae deletion strains, locus YKR026C, strain gcn3, active compounds read low 1.01 | S. cerevisiae deletion strains, locus YKR091W, strain srl3, active compounds read low 1.01 | S. cerevisiae deletion strains, locus YLL001W, strain dnm1, active compounds read low 1.02 | S. cerevisiae deletion strains, locus YLL026W, active compounds read low 1 | S. cerevisiae deletion strains, locus YLL041C, strain sdh2, active compounds read low 1.01 | S. cerevisiae deletion strains, locus YLR027C, strain aat2, active compounds read low 1.01 | S. cerevisiae deletion strains, locus YLR039C, strain RIC1, active compounds read low 1.02 | S. cerevisiae deletion strains, locus YLR058C, strain SHM2, active compounds read low 1.01 | S. cerevisiae deletion strains, locus YLR102C, strain apc9, active compounds read low 1.02 | S. cerevisiae deletion strains, locus YLR113W, strain HOG1, active compounds read low 1 | S. cerevisiae deletion strains, locus YLR221C, strain rsa3, active compounds read low 1.01 | S. cerevisiae deletion strains, locus YLR258W, strain gsy2, active compounds read low 1.01 | S. cerevisiae deletion strains, locus YLR262C, strain YPT6 (second series), active compounds read low 1.03 | S. cerevisiae deletion strains, locus YLR262C, strain YPT6, active compounds read low 1.03 | S. cerevisiae deletion strains, locus YLR268W, strain sec22, active compounds read low 1.04 | S. cerevisiae deletion strains, locus YLR320W, strain mms22, active compounds read low 1 | S. cerevisiae deletion strains, locus YLR330W, strain CHS5, active compounds read low 1.01 | S. cerevisiae deletion strains, locus YLR342W, strain FKS1 (second series), active compounds read low 0.989 | S. cerevisiae deletion strains, locus YLR342W, strain FKS1, active compounds read low 1.01 | S. cerevisiae deletion strains, locus YLR357W, strain rsc2, active compounds read low 1.04 | S. cerevisiae deletion strains, locus YLR370C, strain arc18, active compounds read low 1.02 | S. cerevisiae deletion strains, locus YLR371W, strain rom2, active compounds read low 1.02 | S. cerevisiae deletion strains, locus YLR384C, strain iki3, active compounds read low 1.01 | S. cerevisiae deletion strains, locus YLR418C, strain cdc73, active compounds read low 1.05 | S. cerevisiae deletion strains, locus YML016C, strain PPZ1, active compounds read low 1.01 | S. cerevisiae deletion strains, locus YML032C, strain rad52, active compounds read low 1.03 | S. cerevisiae deletion strains, locus YML120C, strain ndi1, active compounds read low 1.01 | S. cerevisiae deletion strains, locus YML124C, strain tub3, active compounds read low 1.03 | S. cerevisiae deletion strains, locus YMR058W, strain fet3, active compounds read low 1.02 | S. cerevisiae deletion strains, locus YMR078C, strain ctf18, active compounds read low 1.03 | S. cerevisiae deletion strains, locus YMR125W, strain sto1, active compounds read low 1.01 | S. cerevisiae deletion strains, locus YMR129W, active compounds read low 1.01 | S. cerevisiae deletion strains, locus YMR205C, strain PFK2, active compounds read low 1.03 | S. cerevisiae deletion strains, locus YMR223W, strain ubp8, active compounds read low 1.03 | S. cerevisiae deletion strains, locus YMR231W, strain pep5, active compounds read low 1.01 | S. cerevisiae deletion strains, locus YMR263W, strain SAP30, active compounds read low 1.01 | S. cerevisiae deletion strains, locus YMR307W, strain GAS1, active compounds read low 1.01 | S. cerevisiae deletion strains, locus YNL067W, strain RPL9B, active compounds read low 1.01 | S. cerevisiae deletion strains, locus YNL071W, strain lat1, active compounds read low 1.02 | S. cerevisiae deletion strains, locus YNL128W, strain TEP1, active compounds read low 1.02 | S. cerevisiae deletion strains, locus YNL153C, strain GIM3, active compounds read low 1.01 | S. cerevisiae deletion strains, locus YNL183C, strain NPR1, active compounds read low 0.952 | S. cerevisiae deletion strains, locus YNL209W, strain ssb2, active compounds read low 1.01 | S. cerevisiae deletion strains, locus YNL233W, strain BNI4, active compounds read low 1.02 | S. cerevisiae deletion strains, locus YNL248C, strain rpa49, active compounds read low 1.01 | S. cerevisiae deletion strains, locus YNL250W, strain rad50, active compounds read low 1.03 | S. cerevisiae deletion strains, locus YNL271C, strain bni1, active compounds read low 1.03 | S. cerevisiae deletion strains, locus YNL298W, strain CLA4, active compounds read low 1.02 | S. cerevisiae deletion strains, locus YNL307C, strain MCK1, active compounds read low 1.03 | S. cerevisiae deletion strains, locus YNL322C, strain KRE1 (second series), active compounds read low 1.02 | S. cerevisiae deletion strains, locus YNL322C, strain KRE1, active compounds read low 1.01 | S. cerevisiae deletion strains, locus YNR049C, strain mso1, active compounds read low 1.02 | S. cerevisiae deletion strains, locus YNR052C, strain pop2, active compounds read low 1.03 | S. cerevisiae deletion strains, locus YOL006C, strain TOP1, active compounds read low 1.06 | S. cerevisiae deletion strains, locus YOL012C, strain htz1 1.2 | S. cerevisiae deletion strains, locus YOL147C, strain pex11, active compounds read low 1.03 | S. cerevisiae deletion strains, locus YOR001W, strain rrp6, active compounds read low 1.02 | S. cerevisiae deletion strains, locus YOR061W, strain CKA2, active compounds read low 1.02 | S. cerevisiae deletion strains, locus YOR069W, strain VPS5, active compounds read low 1 | S. cerevisiae deletion strains, locus YOR070C, strain gyp1, active compounds read low 1.02 | S. cerevisiae deletion strains, locus YOR080W, strain dia2, active compounds read low 1 | S. cerevisiae deletion strains, locus YOR083W, strain WHI5, active compounds read low 1.01 | S. cerevisiae deletion strains, locus YOR106W, strain vam3, active compounds read low 1.01 | S. cerevisiae deletion strains, locus YOR136W, strain idh2, active compounds read low 1.03 | S. cerevisiae deletion strains, locus YOR144C, strain elg1, active compounds read low 1.03 | S. cerevisiae deletion strains, locus YOR184W, strain ser1, active compounds read low 1.05 | S. cerevisiae deletion strains, locus YOR231W, strain MKK1, active compounds read low 0.981 | S. cerevisiae deletion strains, locus YOR265W, strain rbl2, active compounds read low 1 | S. cerevisiae deletion strains, locus YOR270C, strain vph1, active compounds read low 1.06 | S. cerevisiae deletion strains, locus YOR290C, strain snf2, active compounds read low 1.03 | S. cerevisiae deletion strains, locus YOR316C, strain cot1, active compounds read low 1.03 | S. cerevisiae deletion strains, locus YPL051W, strain arl3, active compounds read low 1.01 | S. cerevisiae deletion strains, locus YPL055C, strain LGE1, active compounds read low 1.04 | S. cerevisiae deletion strains, locus YPL078C, strain atp4, active compounds read low 1.02 | S. cerevisiae deletion strains, locus YPL106C, strain sse1, active compounds read low 1.02 | S. cerevisiae deletion strains, locus YPL240C, strain hsp82, active compounds read low 1.03 | S. cerevisiae deletion strains, locus YPL241C, strain CIN2, active compounds read low 1 | S. cerevisiae deletion strains, locus YPL256C, strain CLN2, active compounds read low 0.963 | S. cerevisiae deletion strains, locus YPR119W, strain clb2, active compounds read low 1.03 | S. cerevisiae deletion strains, locus YPR141C, strain kar3, active compounds read low 1.03 | S. cerevisiae deletion strains, locus YPR163C, strain tif3, active compounds read low 1.04 | S. cerevisiae deletion strains, locus YPR167C, strain met16, active compounds read low 1.03 | S. cerevisiae deletion strains, strain wtn01, active compounds read low 1.02 | S. cerevisiae strains, strain wild type, active compounds read low 1.01
